# Records with an inconclusive call do not appear. Where a call stands in place of a potency, no number is given. The source made the active and inactive calls. The call rests on the fitted dose curve; in most records, active means well fitted inhibition curve with a large enough effect; inconclusive means small, poorly fitted or top-dose-only effect; inactive means no such curve, though single readings can be large or run the other way.
# Tested on: Zika virus NS2B-NS3 protease (linked construct)
# Test: Primary screen NINDS Rhodamine qHTS for Zika virus inhibitors (AID 1347160); further: nearly all actives have a fitted effect of over 55% in size
# Conditions: purified NS2B-NS3 protease, Rhodamine110 substrate fluorescence; series mostly up to 57.1 µM
# Outline: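 Aprotinin served as in-plate control. Conditions: 25 nM linked NS2B-NS3, pH 8.0 Tris buffer, titrated compounds, 15 min preincubation and 15 min reaction with 1.5 microM Rhod110 substrate at room temperature.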
row,SMILES,Potency
1,O=C(c1cncc(Br)c1)N1CCC(N2CCCC2)CC1,inactive
2,Cc1cc(N2CCOCC2)cc2[nH]c(-c3c(NC[C@@H](O)c4cccc(Cl)c4)cc[nH]c3=O)nc12,inactive
3,Cc1cnc(-c2cnc(NCCNc3ccc(C#N)cn3)nc2-c2ccc(Cl)cc2Cl)[nH]1,inactive
4,C#Cc1cccc(Nc2ncnc3cc(OC)c(OCCCCCCC(=O)NO)cc23)c1,inactive
5,Cn1c2ccccc2c2c3c(c4c5ccccc5n(CCC#N)c4c21)CNC3=O,inactive
6,COc1cc2c(Oc3ccc(NC(=O)C4(C(=O)Nc5ccc(F)cc5)CC4)cc3F)ccnc2cc1OCCCN1CCOCC1,inactive

# Tested on: not listed separately
# Test: Confirmatory screen NINDS Rhodamine qHTS for Zika virus inhibitors (AID 1347161); further: nearly all actives have a fitted effect of over 60% in size; further: potency means the concentration at half of the fitted maximal effect
# Conditions: purified enzyme assay, Rhodamine110 substrate fluorescence, 15 min; series mostly up to 114 µM
# Outline: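 Rhodamine110-peptide cleavage (1.5 µM substrate) by 25 nM linked NS2B-NS3 enzyme at pH 8.0 (Tris, Tween 20), after 15 min RT preincubation with compounds; 15-min fluorescence change normalized to controls and Hill-fitted.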
row,SMILES,Potency
1,COc1cc2c(cc1-c1c(C)noc1C)ncc1[nH]c(=O)n([C@H](C)c3ccccn3)c12,inactive
2,Cc1c(C)n(Cc2ccc(-c3ccccc3C(=O)O)cc2)c2ccc(C(=O)N[C@@H](C)c3ccc([N+](=O)[O-])cc3)cc12,3.12 µM (active)
3,CCN(CC)CCCCNc1ncc2cc(-c3cc(OC)cc(OC)c3)c(NC(=O)NC(C)(C)C)nc2n1,inactive
4,CC(C)c1ccccc1Cc1cc(C(=O)Nc2ccc(S(=O)(=O)c3ccccc3C(C)(C)C)cc2)c(O)c(O)c1O,90.3 µM (active)
5,Cc1cc(N2CCOCC2)cc2[nH]c(-c3c(NC[C@@H](O)c4cccc(Cl)c4)cc[nH]c3=O)nc12,44 µM (active)
6,COc1cc(C(=O)NS(=O)(=O)c2ccccc2C)ccc1Cc1cn(C)c2ccc(NC(=O)OC3CCCC3)cc12,1.56 µM (active)
7,CCN1CCN(Cc2ccc(-c3cc4c(N[C@H](C)c5ccccc5)ncnc4[nH]3)cc2)CC1,inactive

# Tested on: Zika virus NS2B-NS3 protease (linked)
# Test: 384 well plate NINDS AMC confirmatory qHTS for Zika virus inhibitors (AID 1347163); further: nearly all actives have a fitted effect of over 50% in size; further: potency means the concentration at half of the fitted maximal effect
# Conditions: Recombinant NS2B-NS3 protease, Ac-VKTGKR-AMC fluorescence; series mostly up to 100 µM
# Outline: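 Enzyme (5, 30 or 60 nM final) first met test compounds for ~15 min. The AMC-tagged peptide Ac-VKTGKR-AMC followed at 30 microM. Fluorescence was then recorded at 25 min and scaled against no-enzyme and no-inhibitor wells.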
row,SMILES,Potency
1,Cc1c(C)n(Cc2ccc(-c3ccccc3C(=O)O)cc2)c2ccc(C(=O)N[C@@H](C)c3ccc([N+](=O)[O-])cc3)cc12,112 µM (active)
2,CC(C)c1ccccc1Cc1cc(C(=O)Nc2ccc(S(=O)(=O)c3ccccc3C(C)(C)C)cc2)c(O)c(O)c1O,2.24 µM (active)
3,Cc1cc(N2CCOCC2)cc2[nH]c(-c3c(NC[C@@H](O)c4cccc(Cl)c4)cc[nH]c3=O)nc12,inactive
4,COc1cc(C(=O)NS(=O)(=O)c2ccccc2C)ccc1Cc1cn(C)c2ccc(NC(=O)OC3CCCC3)cc12,141 µM (active)
5,C[C@@]12O[C@@H](C[C@]1(O)CO)n1c3ccccc3c3c4c(c5c6ccccc6n2c5c31)CNC4=O,inactive

# Reference: PubChem BioAssay (NCATS)
